Results reported in PubChem BioAssay.
Entries with a potency or affinity are not part of this list. Calls of active or inactive are those of the source. Unless noted, how the calls were made is not given here.

Molecular target: Calcium-dependent protein kinase 1 (Plasmodium falciparum (isolate 3D7)) (UniProt P62344)
Test: PfCDPK1 kinase inhibitors, biochemical, TCAMS library (AID 1159585; cut-off not given, nearly all actives have IC50 up to about 0.98 µM;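 further: inhibitors leave more ATP so luminescence rises with inhibition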)
Conditions: recombinant PfCDPK1, Kinase-Glo ATP depletion luminescence

Sequence of Calcium-dependent protein kinase 1 (Plasmodium falciparum (isolate 3D7)) (P62344 whole entry, looked up): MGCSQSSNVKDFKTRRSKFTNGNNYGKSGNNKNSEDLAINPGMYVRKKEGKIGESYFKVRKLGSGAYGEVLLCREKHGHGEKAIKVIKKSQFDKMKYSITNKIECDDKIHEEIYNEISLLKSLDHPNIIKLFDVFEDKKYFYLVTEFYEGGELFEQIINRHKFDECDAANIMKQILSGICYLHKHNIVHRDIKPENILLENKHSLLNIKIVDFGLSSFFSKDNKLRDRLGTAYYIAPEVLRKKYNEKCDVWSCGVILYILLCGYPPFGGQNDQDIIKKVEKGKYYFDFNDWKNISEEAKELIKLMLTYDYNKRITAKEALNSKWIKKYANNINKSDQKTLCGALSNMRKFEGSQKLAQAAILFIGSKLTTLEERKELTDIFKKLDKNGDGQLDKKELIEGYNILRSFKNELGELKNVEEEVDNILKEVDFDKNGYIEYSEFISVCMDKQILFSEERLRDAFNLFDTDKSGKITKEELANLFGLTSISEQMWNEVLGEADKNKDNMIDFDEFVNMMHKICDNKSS

outcome, inactive:
COc1cc(OC)c2c(c1Cl)O[C@]1(C2=O)C(=O)C(Cc2ccccc2)(Cc2ccccc2)C(=O)C[C@H]1C, CCC(CN1C(=O)C(c2ccccc2)(c2ccccc2)N=C1N)c1ccccc1 (stereo not given), Cc1cc(N[C@@H](Cc2ccccc2)C(=O)NCc2cccc(F)c2)nc(Nc2ccccc2)n1, Fc1ccc2c(NN=Cc3ccccc3)ccnc2c1, CC(C)CCNC(=O)C1Cc2c([nH]c3cc(Br)ccc23)C2(CCN(CCc3ccccc3)CC2)N1 (stereo not given), Cc1cccnc1CNc1nccc2c(C)c(C)[nH]c12, CC(C)(C)c1ccc(CN2CCC(NC(=O)c3ccc(-c4cccc(Cl)c4)s3)CC2)cc1, O=C(/C=C/c1ccc(Cl)c(Cl)c1)N1CCC(CNCc2cccc3cc[nH]c23)CC1, Cc1cccc2[nH]c(-c3cccc(-c4ccc(NC(=O)c5cccc(C(N)=O)c5)cc4)c3)nc12, CCN1CCN(CCCNc2ccnc3cc(Cl)ccc23)CC1, Cc1cc(-c2cccc(CNC3CCN(C)CC3)c2)ccc1S(=O)(=O)NC1CCC1, CCOc1c(CNCCCNc2cc(=O)c3ccccc3[nH]2)cc(Br)cc1OC, CCCCCCCCCc1c(C)[nH]c2ccccc2c1=O, COc1ccc2nccc([C@@H](O)CN3CCC(NCc4cn5cc(F)ccc5n4)CC3)c2c1, CCCN1CCN(Cc2ccc(C(=O)Nc3ccc(Cl)cc3)cc2)CC1, Cc1ccc(NC(=O)Nc2ccc(Cn3ncc(N4CCCNCC4)c(Cl)c3=O)cc2)cc1, COc1ccc(-c2nc(NC(=O)CSc3ccc([N+](=O)[O-])cc3)sc2C)cc1, CC(=O)N(Cc1nc(-c2cc(Cl)c(Cl)s2)cs1)c1c(C)cccc1C, COc1cc(CNc2ccc(N3CCCC3)cc2)cc(Cl)c1OC, CC(C)(C)C(Cn1ccnc1)NCc1cn[nH]c1-c1ccc(-c2ccccc2)cc1 (stereo not given), CCCCCN1CCCC(CNS(=O)(=O)c2ccc(C(=O)Nc3ccc(C(F)(F)F)cc3)cc2)C1 (stereo not given), Oc1ccc2[nH]c(-c3ccc(OC(F)(F)F)cc3)nc2c1CNC1CCCC1, COc1ccc2nccc([C@@H](O)CN3CCC(NCc4cc5cc(Cl)ccc5[nH]4)CC3)c2c1, COC[C@H]1CCCN1Cc1ccc(-c2ccc(-c3nc4ccccc4[nH]3)s2)cc1, CN(C)c1ccc(-c2csc(C(=O)NC3CCN(Cc4ccc(C(C)(C)C)cc4)C3)c2)cc1 (stereo not given), Cc1[nH]c(C)c(-c2ccc(-c3ccc(OC(F)(F)F)cc3)nc2)c(=O)c1Cl, COc1ccc(CN2CCCN(Cc3cccc(C(=O)Nc4ccc(C)c(F)c4)c3)CC2)cc1, Cc1cc(N[C@@H](CC(C)C)C(=O)NCCOc2ccccc2)nc(NCC2CCCCC2)n1, COc1cc(OC)cc(C(=O)Nc2nc(-c3ccccn3)cs2)c1, CN(C)c1ccc(-c2ccc(C(=O)NC3CCN(Cc4cccc(C(F)(F)F)c4)CC3)s2)cc1, COc1ccc(OCC(=O)Nc2nc(-c3ccc(OC)cc3)c(C)s2)cc1, Cc1cc(N[C@@H](Cc2ccccc2)C(=O)Nc2ccccc2)nc(NCCc2ccccn2)n1, CCN(CCCN1CCCCC1)c1cc(C)nc(Nc2ccc(Br)cc2F)n1, CN=C(NC)c1cccc(NC(=O)C=Cc2ccc(C=CC(=O)Nc3cccc(C(=NC)NC)c3)cc2)c1, CC(=O)NC1=NC(C)(C)N(OCCCOc2ccc(Cl)c(Cl)c2)C(NC(C)=O)=N1, CC1c2cccc(O)c2CCN1CCc1ccc(Cl)c(Cl)c1 (stereo not given), CC1CCCN(C(=O)c2cc(-c3ccccn3)nc3c(Cl)cccc23)C1 (stereo not given), CCc1cn2c3c(cc(C(=O)N[C@@H](Cc4ccccc4)[C@H](O)CNC4CCCCC4)cc13)N(CC)S(=O)(=O)CC2, COc1ccc2ncc(Cl)c(CCN3CC[C@@H](CNCc4cc5c(cn4)OCS5)C3)c2n1, COc1ccc2nccc(N3CCC(CCNCc4cc5c(cn4)OCCO5)CC3)c2c1

Molecular target: Plasmodium falciparum protein kinase 6 (PK6, PF3D7_1337100) (UniProt Q8IDW1)
Test: PfPK6 kinase inhibitors, biochemical, TCAMS library (AID 1159586)
Conditions: recombinant PfPK6, Kinase-Glo ATP depletion luminescence

Sequence of Plasmodium falciparum protein kinase 6 (PK6, PF3D7_1337100) (Q8IDW1 1-305): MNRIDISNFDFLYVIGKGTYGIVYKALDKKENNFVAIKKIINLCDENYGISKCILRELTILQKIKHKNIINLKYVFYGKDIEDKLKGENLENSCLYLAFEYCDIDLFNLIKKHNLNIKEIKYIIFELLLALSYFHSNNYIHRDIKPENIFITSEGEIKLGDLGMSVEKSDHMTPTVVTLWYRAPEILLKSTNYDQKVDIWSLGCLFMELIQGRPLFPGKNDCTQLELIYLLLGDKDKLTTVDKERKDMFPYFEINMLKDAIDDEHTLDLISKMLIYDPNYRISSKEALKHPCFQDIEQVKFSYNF

outcome, inactive:
COc1cc(OC)c2c(c1Cl)O[C@]1(C2=O)C(=O)C(Cc2ccccc2)(Cc2ccccc2)C(=O)C[C@H]1C, CCC(CN1C(=O)C(c2ccccc2)(c2ccccc2)N=C1N)c1ccccc1 (stereo not given), Cc1cc(N[C@@H](Cc2ccccc2)C(=O)NCc2cccc(F)c2)nc(Nc2ccccc2)n1, Fc1ccc2c(NN=Cc3ccccc3)ccnc2c1, CC(C)CCNC(=O)C1Cc2c([nH]c3cc(Br)ccc23)C2(CCN(CCc3ccccc3)CC2)N1 (stereo not given), Cc1cccnc1CNc1nccc2c(C)c(C)[nH]c12, CC(C)(C)c1ccc(CN2CCC(NC(=O)c3ccc(-c4cccc(Cl)c4)s3)CC2)cc1, O=C(/C=C/c1ccc(Cl)c(Cl)c1)N1CCC(CNCc2cccc3cc[nH]c23)CC1, Cc1cccc2[nH]c(-c3cccc(-c4ccc(NC(=O)c5cccc(C(N)=O)c5)cc4)c3)nc12, CCN1CCN(CCCNc2ccnc3cc(Cl)ccc23)CC1, Cc1cc(-c2cccc(CNC3CCN(C)CC3)c2)ccc1S(=O)(=O)NC1CCC1, CCOc1c(CNCCCNc2cc(=O)c3ccccc3[nH]2)cc(Br)cc1OC, CCCCCCCCCc1c(C)[nH]c2ccccc2c1=O, COc1ccc2nccc([C@@H](O)CN3CCC(NCc4cn5cc(F)ccc5n4)CC3)c2c1, CCCN1CCN(Cc2ccc(C(=O)Nc3ccc(Cl)cc3)cc2)CC1, Cc1ccc(NC(=O)Nc2ccc(Cn3ncc(N4CCCNCC4)c(Cl)c3=O)cc2)cc1, COc1ccc(-c2nc(NC(=O)CSc3ccc([N+](=O)[O-])cc3)sc2C)cc1, CC(=O)N(Cc1nc(-c2cc(Cl)c(Cl)s2)cs1)c1c(C)cccc1C, COc1cc(CNc2ccc(N3CCCC3)cc2)cc(Cl)c1OC, CC(C)(C)C(Cn1ccnc1)NCc1cn[nH]c1-c1ccc(-c2ccccc2)cc1 (stereo not given), CCCCCN1CCCC(CNS(=O)(=O)c2ccc(C(=O)Nc3ccc(C(F)(F)F)cc3)cc2)C1 (stereo not given), Oc1ccc2[nH]c(-c3ccc(OC(F)(F)F)cc3)nc2c1CNC1CCCC1, COc1ccc2nccc([C@@H](O)CN3CCC(NCc4cc5cc(Cl)ccc5[nH]4)CC3)c2c1, COC[C@H]1CCCN1Cc1ccc(-c2ccc(-c3nc4ccccc4[nH]3)s2)cc1, CN(C)c1ccc(-c2csc(C(=O)NC3CCN(Cc4ccc(C(C)(C)C)cc4)C3)c2)cc1 (stereo not given), Cc1[nH]c(C)c(-c2ccc(-c3ccc(OC(F)(F)F)cc3)nc2)c(=O)c1Cl, COc1ccc(CN2CCCN(Cc3cccc(C(=O)Nc4ccc(C)c(F)c4)c3)CC2)cc1, Cc1cc(N[C@@H](CC(C)C)C(=O)NCCOc2ccccc2)nc(NCC2CCCCC2)n1, COc1cc(OC)cc(C(=O)Nc2nc(-c3ccccn3)cs2)c1, CN(C)c1ccc(-c2ccc(C(=O)NC3CCN(Cc4cccc(C(F)(F)F)c4)CC3)s2)cc1, COc1ccc(OCC(=O)Nc2nc(-c3ccc(OC)cc3)c(C)s2)cc1, Cc1cc(N[C@@H](Cc2ccccc2)C(=O)Nc2ccccc2)nc(NCCc2ccccn2)n1, CCN(CCCN1CCCCC1)c1cc(C)nc(Nc2ccc(Br)cc2F)n1, CN=C(NC)c1cccc(NC(=O)C=Cc2ccc(C=CC(=O)Nc3cccc(C(=NC)NC)c3)cc2)c1, CC(=O)NC1=NC(C)(C)N(OCCCOc2ccc(Cl)c(Cl)c2)C(NC(C)=O)=N1, CC1c2cccc(O)c2CCN1CCc1ccc(Cl)c(Cl)c1 (stereo not given), CC1CCCN(C(=O)c2cc(-c3ccccn3)nc3c(Cl)cccc23)C1 (stereo not given), CCc1cn2c3c(cc(C(=O)N[C@@H](Cc4ccccc4)[C@H](O)CNC4CCCCC4)cc13)N(CC)S(=O)(=O)CC2, COc1ccc2ncc(Cl)c(CCN3CC[C@@H](CNCc4cc5c(cn4)OCS5)C3)c2n1, COc1ccc2nccc(N3CCC(CCNCc4cc5c(cn4)OCCO5)CC3)c2c1
